An excerpt weighted towards active compounds, which were near 11% of everything screened.
G9a block: inhibitors of human histone lysine methyltransferase G9a. actives 8.8% (n = 350,000). Q96KQ7. Potency, µM (doses to about 102 µM), inactives show top-dose activity, negative = inhibition, most hits filed as inhibitors. AID 504332. G9a H3K9 monomethylation, AlphaScreen, 2 h; also: % is scaled to controls: 0 for no effect and ±100 for the full control effect; nearly all actives have a fitted effect of over 75% in size
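AlphaScreen detection with an anti-monomethyl H3K9 antibody quantified product after a 2 h room-temperature reaction containing 500 nM biotinylated H3K9 peptide, 20 µM SAM and 20 nM enzyme, which had been preincubated 15 min with compound.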
JMJD2A Tudor inh: inhibitors of human JMJD2A Tudor domain | O75164 | AlphaScreen JMJD2A-Tudor / H3K4me3 peptide binding | Potency, µM (series often up to 114 µM), inactives show at the highest dose activity change, negative = inhibition, most hits filed as inhibitors | actives 4.4% (n = 390,000) | AID 504339; also: % is scaled to controls: 0 for no effect and ±100 for the full control effect; nearly all actives have a fitted effect of over 50% in size
HP1b binding inh: blocks HP1-beta chromodomain binding to methylated histone tails | actives 0.56% (n = 390,000) | Potency, µM (doses to about 114 µM), inactives show at the highest dose activity change, negative = inhibition, actives largely listed as inhibitors | AlphaScreen HP1-beta / biotin-H3K9me3 peptide binding | P83916; also: nearly all actives have a fitted effect of over 70% in size
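AlphaScreen: HP1-beta (50 nM) preformed 30 min with biotin-H3(1-18)K9me3 peptide (50 nM) in PBS pH 7.4, 0.01% Tween-20. Compound added for 30 min at RT, then streptavidin donor/nickel chelate acceptor beads (10 ug/mL) for 30 min.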
L3MBTL1 block: inhibitors of human L3MBTL1; Q9Y468; AlphaScreen L3MBTL1–H3K9me1 peptide binding; Potency, µM (top dose mostly 57.1 µM), for inactives: at the highest dose activity, negative = inhibition, usual class: inhibitors; actives 0.66% (n = 230,000); also: % is scaled to controls: 0 for no effect and ±100 for the full control effect; nearly all actives have a fitted effect of over 60% in size
Target sequence (Q9Y468 whole entry, looked up): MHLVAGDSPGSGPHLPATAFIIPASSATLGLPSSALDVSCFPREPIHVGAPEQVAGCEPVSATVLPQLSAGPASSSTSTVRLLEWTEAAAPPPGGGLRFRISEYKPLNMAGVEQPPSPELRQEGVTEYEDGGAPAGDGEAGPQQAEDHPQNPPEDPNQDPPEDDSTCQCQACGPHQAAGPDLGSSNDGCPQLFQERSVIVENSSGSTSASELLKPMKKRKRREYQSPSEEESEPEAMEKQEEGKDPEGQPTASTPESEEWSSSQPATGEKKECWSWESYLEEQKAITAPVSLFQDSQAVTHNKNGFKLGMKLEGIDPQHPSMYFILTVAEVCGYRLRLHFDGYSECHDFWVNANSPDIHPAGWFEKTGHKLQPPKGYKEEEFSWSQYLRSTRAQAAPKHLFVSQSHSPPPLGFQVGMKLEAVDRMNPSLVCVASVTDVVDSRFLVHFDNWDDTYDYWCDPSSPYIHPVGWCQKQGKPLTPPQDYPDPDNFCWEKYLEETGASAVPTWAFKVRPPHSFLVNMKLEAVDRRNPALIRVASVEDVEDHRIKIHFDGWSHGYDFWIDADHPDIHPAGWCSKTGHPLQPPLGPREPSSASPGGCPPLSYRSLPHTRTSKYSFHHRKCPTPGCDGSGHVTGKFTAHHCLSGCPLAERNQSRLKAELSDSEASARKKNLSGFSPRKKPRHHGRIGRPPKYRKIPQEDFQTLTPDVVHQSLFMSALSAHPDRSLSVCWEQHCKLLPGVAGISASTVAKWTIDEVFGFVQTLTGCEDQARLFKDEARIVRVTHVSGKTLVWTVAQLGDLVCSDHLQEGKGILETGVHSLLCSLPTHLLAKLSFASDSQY
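L3MBTL1 (50 nM) pre-complexed 30 min with biotinylated H3(1-15)K9me1 peptide (75 nM), then compounds added for 30 min at room temperature; AlphaScreen streptavidin donor/nickel chelate acceptor beads (10 ug/mL final) read after 30 min dark incubation.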
BAZ2B block: BAZ2B (human) inhibition. Q9UIF8. AlphaScreen BAZ2B-H3K14Ac peptide displacement. Potency, µM (doses to about 114 µM), without a hit: at the highest dose activity change, negative = inhibition, usual class: inhibitors. actives 4.4% (n = 360,000). AID 504333; also: % is scaled to controls: 0 for no effect and ±100 for the full control effect; nearly all actives have a fitted effect of over 60% in size
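Complex of BAZ2B and biotin-H3K14Ac (50 nM apiece) forms over 30 min at RT, then faces library compounds up to 110 uM for another 30 min; AlphaScreen beads added, 20 min dark incubation, luminescence read.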
Active calls of the source: *; u = inconclusive; x = no result shown; [ ] = remark or other dose. Calls follow the shape of the dose curve; as a rule, active = well fitted inhibition curve with a large enough effect; inconclusive = small, poorly fitted or top-dose-only effect; inactive = no such curve, though single readings can be large or run the other way. Potency is read from the fitted curve at half-maximal effect.

SMILES | G9a block | JMJD2A Tudor inh | HP1b binding inh | L3MBTL1 block | BAZ2B block
NC(Cc1ccc(O)c([N+](=O)[O-])c1)C(=O)O (stereo not given) | u | u | -5% | 0% | 50µM*
Cc1ccc(NC(=O)CN2CCOCC2)cc1S(=O)(=O)N1CCCCC1 | x | -8% | 31% | 36% | x
COc1ccc(Cl)cc1NC(=O)CSC1=Nc2ccccc2C2=NC(CC(=O)NCc3cccs3)C(=O)N12 (stereo not given) | -32%[59 µM] | -21% | 21% | x | -7%
O=C(Oc1ccccc1)c1ccc2nsnc2c1 | u | u | -22% | -24% | 50µM*
COc1ccc(N2CCN(C(=O)Cc3ccc(C)cc3)CC2)cc1 | 71µM* | -30% | 4% | -10% | -33%
S=c1[nH]ccn1CCc1ccccc1 | 10µM* | u | -28% | x | 27%
COc1ccc(NC(=O)Cc2coc3cc(C)c(C(C)C)cc23)cc1S(=O)(=O)N1CCOCC1 | 10µM* | -30% | 8% | -6% | u
Cc1ccc(N/N=C2\CS(=O)(=O)N(C)c3ccsc32)cc1 | 45µM* | -27% | -5% | u | u
CCn1c(SCC(=O)Nc2cc(C(C)(C)C)nn2-c2ccccc2)nnc1-c1cccs1 | 9%[59 µM] | -13% | 27% | 6% | -29%
Cc1cccc(-c2ccc3ncnc(N(C)Cc4ccco4)c3c2)c1 | -23%[12.7 µM] | x | x | 8% | -27%
COCCn1c(=O)cnc2cnc(N3CCN(C)CC3)nc21 | -1%[0.501 µM] | x | x | x | x
C/C(=C\C(=O)c1ccncc1)Nc1ccccc1O | 13% | -14% | 20% | 1% | -38%
COc1ccc(-c2nc3ccccc3n3c(-c4cccc(C)c4)c4c(=O)n(C)c(=O)n(C)c4c23)cc1 | 0%[59 µM] | -16% | 14% | x | 1%
Cc1ccc(C)c(NC(=S)c2nc3ccccc3s2)c1 | u | 14µM* | -15% | -15% | 4%
CCN(CC)CCNCC(O)(c1ccc(Cl)cc1)c1ccc(Cl)cc1 | -29% | -21% | 32% | 7% | -5%
COc1ccc(CNC(=O)CCS(=O)(=O)c2cc(Br)cc3c2N(C(=O)C2CC2)CC3)cc1 | 6%[59 µM] | -10% | 28% | x | 1%
COc1cc(S(=O)(=O)N2CCOCC2)ccc1NC(=O)COC(=O)CC12CC3CC(CC(C3)C1)C2 | 1.4µM* | -20% | 41% | x | -2%
O=S(=O)(c1ccc(Br)s1)N1CCN(c2ccccc2)CC1 | -28% | 1% | 36% | 12% | 4%
CCOc1ccc(N/C(C)=C\C(=O)c2ccc3c(c2)OCCO3)cc1 | x | u | -21% | -5% | 25µM*
Cn1nc(-c2ccc(Cl)cc2)c2cc(C(=O)N3CCOCC3)sc21 | -13% | -6% | 41% | x | 11%
CSC1=NC(C)(C)C=C(/C=C/c2ccc(Cl)cc2Cl)N1 | 50µM* | u | u | -7% | u
CN1c2ccsc2/C(=N/Nc2ccc(F)cc2)CS1(=O)=O | 14µM* | 25µM* | u | -18% | u
Cc1ccc(CN(Cc2ccco2)C(=O)c2ccc(OCC(C)C)cc2)cc1 | 17%[59 µM] | 28% | 59% | x | 2%
O=[N+]([O-])c1cc(Cl)cc(/C=N/Nc2nc3ccccc3s2)c1O | x | -25%[11.4 µM] | u | -19% | 6.3µM*
CCOc1ccccc1CNS(=O)(=O)c1ccc(-c2coc(C)n2)cc1 | 2%[59 µM] | u | 20%[57 µM] | x | -19%
Cc1ccc(C(NC(=O)C(C)C)c2cc([N+](=O)[O-])c3cccnc3c2O)cc1 (stereo not given) | u | 25µM* | -8% | 25µM* | 7.9µM*
CCCN(CCO)Cc1cccc(Cl)c1 | u | 3.5µM* | u | 8% | u
Cc1cc2nc(-c3ccc(NC(=O)c4ccccc4F)cc3)oc2cc1C | 9%[59 µM] | -13% | 6% | x | 2%
CS(=O)(=O)N1CCN(c2ccccc2NC(=O)c2ccc(-c3ccc(Cl)cc3Cl)o2)CC1 | -50%[12.7 µM] | -19% | 24% | -5% | 40%
CCOC(=O)n1c(=O)oc2ccc(Cl)cc21 | 20µM* | 28µM* | 27% | -3% | 5%

Bioassay records as filed in PubChem BioAssay.
